About 83,000 compounds went through this panel and 20% of them were active in at least one assay; those are over-represented in the sample as a whole.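 Results are percent growth after 48 hours of single-concentration exposure. 100 means growth as in untreated cells, lower positive values show inhibition; negative values down to -100 show cell death.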 Values without a mark were called inactive. Active and inactive are the calls of the source. The calls were made as follows: active = growth percent below 10; inactive = the rest.

Common to all, as to assay: NCI-60 one-dose screen, 48 h (100 = growth as untreated, 0 = no growth, -100 = all killed)
The subject of assay [1] is HCT-15 colon. Particulars: 10 µM unless noted.
The test system of assay [2] is HT29 colon. The following applies: 10 µM unless noted.
Assay [3] relates to SNB-75 CNS. The following applies: 10 µM unless noted.
The subject of assay [4] is SNB-19 CNS. The following applies: 10 µM unless noted.
The subject of assay [5] is U251 CNS. The following applies: 10 µM unless noted.
For assay [6], the system named is PC-3 prostate. The following applies: 10 µM unless noted.
Assay [7] has as its system SK-MEL-5 melanoma. Particulars: 10 µM unless noted.
In assay [8] the test system is UACC-62 melanoma. The following applies: 10 µM unless noted.
The subject of assay [9] is LOX IMVI melanoma. The following applies: 10 µM unless noted.
Assay [10] has as its system SK-MEL-28 melanoma. Particulars: 10 µM unless noted.
Assay [11] concerns EKVX NSCLC. Particulars: 10 µM unless noted.
Assay [12] deals with SN12C renal. The following applies: 10 µM unless noted.
The test system of assay [13] is UO-31 renal. Particulars: 10 µM unless noted.
The subject of assay [14] is TK-10 renal. The following applies: 10 µM unless noted.
In assay [15] the test system is ACHN renal. The following applies: 10 µM unless noted.
Assay [16] relates to CAKI-1 renal. The following applies: 10 µM unless noted.
Assay [17] relates to A498 renal. Particulars: 10 µM unless noted.
Assay [18] relates to CCRF-CEM leukemia. Particulars: 10 µM unless noted.
In assay [19] the test system is MOLT-4 leukemia. The following applies: 10 µM unless noted.
In assay [20] the test system is SK-MEL-2 melanoma. Particulars: 10 µM.

Turning to `CN1CC[C@H](c2c(O)cc(O)c3c(=O)cc(-c4ccccc4Cl)oc23)[C@H](O)C1`, the growth in assay [1] is 4.15% (active); in assay [2] it was -19.8% (active); in assay [3], -59.7% (active); in [4], 10.1%; in assay [5] it was 5.78% (active); in assay [6], -4.62% (active). Also, the growth is -19% (active) in assay [7]; -49.6% (active) in [8]; 4.81% (active) in assay [9]; -29.4% (active) in assay [10]; 0.266% (active) in assay [11]; 10.4% in assay [12]. The growth in assay [13] was -14.1% (active); in assay [14], -0.739% (active); in assay [15], 4.43% (active); in assay [16] it was 10.1%; in [17] it was -54.2% (active); in [18], 10.2%.
`CCS(=O)(=O)N1CCN(c2ccc(Nc3ncc(C(N)=O)c(NC4CC4)n3)cc2)CC1`: the growth in assay [1] was 58.2%; in [2], 76.2%; in assay [3], 88%; in [4], 105%; in [5], 93.4%; in [6] it was 92.4%. Besides, the growth in assay [7] was 66.8%; in assay [8], 101%; in [9], 73.7%; in assay [10] it was 83.3%; in assay [11], 91.6%; in assay [12] it was 62.8%. For the same compound, the growth was 52.9% in [13]; 87.3% in [14]; 85.1% in assay [15]; 97.6% in [16]; 95.6% in assay [17]; 27.6% in assay [18]. Moreover, in assay [19], the growth is 51.7%.
For `O=C(COc1ccc(/C=C2\Cc3ccc(Cl)cc3C2=O)cc1)Nc1nccs1`, the growth is 98.5% in assay [1]; 108% in assay [2]; 86.6% in [3]; 83.8% in [4]; 108% in [5]; 96% in assay [6]. In addition, the growth in [7] was 99.3%; in assay [8] it was 95.3%; in [9] it was 93%; in assay [10], 122%; in [11], 110%; in [12], 95.7%. Further, the growth in [13] was 28.7%; in [14] it was 138%; in assay [15], 92.7%; in assay [16], 90.1%; in [17] it was 127%; in assay [18], 59.5%. Further, the growth in assay [19] is 51.7%.
Take `CN[C@@H]1C[C@H]2O[C@@](C)([C@@H]1OC)n1c3ccccc3c3c4c(c5c6ccccc6n2c5c31)C(=O)N[C@H]4O`: the growth in assay [1] was -16.8% (active); in [2] it was -16.7% (active); in [3], -98.9% (active); in [4], -34.4% (active); in assay [5] it was -85.3% (active); in assay [6], 4.43% (active). For the same compound, the growth in assay [7] is -98.9% (active); in assay [8] it was -63.1% (active); in [9], -85.5% (active); in assay [10] it was -61.3% (active); in [11] it was -4.21% (active); in assay [12], -38.7% (active). In addition, the growth is -64.4% (active) in assay [13]; -34% (active) in assay [14]; 5.01% (active) in [15]; -59.7% (active) in assay [16]; -97.1% (active) in assay [17]; 0.26% (active) in assay [18]. Also, the growth in [19] is 0.831% (active).
For `CC(C)(O)CC(=O)NCCn1ccc2ncnc(Nc3ccc(Oc4cccc(C(F)(F)F)c4)c(Cl)c3)c21`, the growth is 12.2% in assay [1]; -24.2% (active) in assay [2]; 29.3% in assay [3]; 18.7% in assay [4]; 9.09% (active) in [5]; 1.54% (active) in assay [6]. Besides, the growth in [7] was -19.9% (active); in [8], -7.61% (active); in assay [9], 6.23% (active); in [10] it was -0.504% (active); in assay [11], 8.11% (active); in [12] it was 12.4%. In addition, the growth in assay [13] was -6.15% (active); in assay [14], -30.3% (active); in assay [15], 8.71% (active); in assay [16] it was 19.2%; in [17], -28.7% (active); in assay [18] it was 7.97% (active).
For `CCN(CCCOc1ccc2c(Nc3cc(CC(=O)Nc4cccc(F)c4)[nH]n3)ncnc2c1)CCOP(=O)(O)O`, the growth is 84.7% in [1]; 30.5% in assay [2]; 80.5% in [3]; 71.1% in assay [4]; 71.8% in assay [5]; 80% in assay [6]. Further, the growth in assay [7] was 99.8%; in assay [8], 53.7%; in [9], 42%; in assay [10], 55.3%; in assay [11] it was 99.3%; in [12], 79%. Moreover, the growth was 69.3% in assay [13]; 83.9% in [14]; 95.5% in assay [15]; 58.1% in assay [16]; 98.4% in [17]; 51.4% in [18].
Consider `Cc1sc2c(c1C)c(=O)nc1c(-c3nc4ccccc4s3)n[nH]n12`, for which the growth in [1] is 100%; in [2], 101%; in assay [3], 95.3%; in assay [4], 101%; in [5], 98%; in [6], 78.7%. Also, the growth is 96.7% in assay [7]; 88.4% in assay [8]; 93.3% in assay [9]; 101% in assay [10]; 95.2% in assay [20]; 81.9% in [11]. In addition, the growth was 96.7% in assay [12]; 140% in assay [14]; 101% in assay [15]; 101% in assay [17]; 89.2% in [18]; 94.5% in assay [19].
As for `COc1cc2ncnc(Nc3ccc(F)c(Cl)c3)c2cc1NC(=O)/C=C/CN1CCCCC1`, the growth in assay [1] was -49.7% (active); in [2], -63.4% (active); in assay [3] it was -97.8% (active); in assay [4], -47.5% (active); in assay [5], -77.1% (active); in assay [6], -58.3% (active). Moreover, the growth in assay [7] was -99.8% (active); in [8], -84.3% (active); in [9], -90.2% (active); in assay [10] it was -85.5% (active); in assay [11], -40.3% (active); in assay [12], -76.1% (active). The growth in assay [13] was -90.2% (active); in assay [14] it was -88.8% (active); in [15], -97.9% (active); in assay [16], -85.4% (active); in assay [17], -80.4% (active); in [18] it was 6.37% (active). Further, in assay [19], the growth is -13.1% (active).

These data come from PubChem BioAssay (NCI).
